The source of these data is the supplement of paper PMC9135407.

Values joined by “and” are separate entries in the source; they are usually repeats but may differ in a detail not shown here. Identical values can stand only once. Counter-ions that a name gives are not always drawn. The campaign covered roughly 5,800 compounds. About 620 (11%) showed activity. The list comes from a sample in which actives are over-represented; it also holds similar structures and randomly drawn compounds. Values without a mark were called inactive.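 How the source made its calls: active = score above a cut-off or among the top three wells of a plate; in these data no inactive exceeds 0.85.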 Where only a bound is given, the exact number is not on record here.

The test system of the assay is primary human hepatic stellate cells (donor 1). In words: scaled lipid accumulation score (0 = DMSO-like, 1 = nortriptyline-like); higher = stronger HSC inactivation (lipid re-accumulation), active = hit call of the paper. The note with it: 48 h. The procedure:
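Primary lipid accumulation screen in primary human hepatic stellate cell myofibroblasts (donor 1, passage 8) in 384-well plates. 100 nL of library compound was pin-transferred into 30 µL medium in duplicate, and cells were treated for 48 h. The 'Scaled' score combines distance from plate baseline, toxicity and reproducibility penalties, and is normalised to nortriptyline (positive) and DMSO (negative) controls on each plate. A hit is defined as scaled >0.85 or among the top 3 wells per plate.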

Setting [1] is: library stock concentration: 3.33 mM.
Setting [2] is: library stock concentration: 1 mM.
[3] abbreviates: library stock concentration: 80 uM.
Setting [4] is: library stock concentration: 400 uM.
Where [5] appears, read: library stock concentration: 2 mM.
[6] abbreviates: library stock concentration: 10 mM.

In the case of `O=C(c1ccccc1)c1ccc(N2CCOCC2)cc1O` [DNA-PK Inhibitor V], under setting [1], the “scaled lipid accumulation score” value is not above 0.

For `CCCCC(C)(C)[C@H](O)/C=C/[C@H]1C(=O)C[C@H](O)[C@@H]1C/C=C\CCCC(=O)O` [16,16-dimethyl Prostaglandin D2], the “scaled lipid accumulation score” value under setting [2] is not above 0. For the molecule `O=C1NC(=O)[C@@H](c2cn3c4c(cccc24)CCC3)[C@@H]1c1c[nH]c2ccccc12` [Tivantinib], the “scaled lipid accumulation score” value was not above -0.009 under setting [3], 0.071 under setting [4], not above -0.009 under setting [5] and 0.169 under setting [6]. Consider `CCCCCC(=O)CC[C@H]1C(=O)C[C@H](O)[C@@H]1C/C=C\CCCC(=O)O` [13,14-dihydro-15-keto Prostaglandin D2], for which the “scaled lipid accumulation score” value under setting [2] was not above 0. Regarding `COc1cc(N2CCN(C)CC2)ccc1Nc1nccc(-c2cn(C)c3cnccc23)n1`, the “scaled lipid accumulation score” value under setting [1] is not above -0.009 and the “scaled lipid accumulation score” value under setting [6] was 0.446.

For the molecule `C=CC(=O)Nc1cc(Nc2nccc(-c3cn(C)c4ccccc34)n2)c(OC)cc1N(C)CCN(C)C` [listing 1 of 3 here], under setting [5], the “scaled lipid accumulation score” value is 1.01 (active). In the case of `C=CC(=O)Nc1cccc(Nc2nc(Nc3ccc(N4CCN(C(C)=O)CC4)cc3OC)ncc2C(F)(F)F)c1`, the “scaled lipid accumulation score” value under setting [1] is not above -0.009 and the “scaled lipid accumulation score” value under setting [6] is 0.063. `C=CC(=O)Nc1cc(Nc2nccc(-c3cn(C)c4ccccc34)n2)c(OC)cc1N(C)CCN(C)C` [listing 2 of 3 here]: the “scaled lipid accumulation score” value under setting [1] was 0.983 (active).

`C=CC(=O)Nc1cccc(Nc2nc(Nc3ccc(NC4CN(CCF)C4)cc3OC)ncc2C(F)(F)F)c1`: the “scaled lipid accumulation score” value runs as follows: under setting [1], not above -0.009; under setting [6], 0.811.

Regarding `C=CC(=O)Nc1cc(Nc2nccc(-c3cn(C)c4ccccc34)n2)c(OC)cc1N(C)CCN(C)C` [listing 3 of 3 here], the “scaled lipid accumulation score” value under setting [6] was not above 0. On the same count and under the same terms, under `CCN1CCCC1CNC(=O)c1cc(S(N)(=O)=O)ccc1OC` (single isomer, unassigned; (-)) [(-)-Sulpiride] stands not above 0; under `O=C1CCc2c(ccc3ccccc23)O1` [Splitomicin], not above -0.006. As for `CCCCC[C@@H](O)/C=C/[C@@H]1[C@H](C/C=C\CCCC(=O)O)[C@@H](O)C[C@H]1O` [8-iso-15(R)-Prostaglandin F2.alpha.], the “scaled lipid accumulation score” value under setting [2] was not above 0. As for `CCCCC[C@H](O)/C=C/[C@@H]1[C@@H](C/C=C\CCCC(=O)NC(CO)CO)[C@@H](O)C[C@H]1O` [Prostaglandin F2.alpha. serinol amide], under setting [2], the “scaled lipid accumulation score” value is not above 0. For the molecule `Nc1ncnc2c1c(I)cn2[C@@H]1O[C@H](CO)[C@@H](O)[C@H]1O` [5-Iodotubercidin], under setting [1], the “scaled lipid accumulation score” value is not above 0. For `CCCCC[C@H](O)/C=C/[C@H]1C=CC(=O)[C@@H]1C/C=C\CCCC(=O)O` [Prostaglandin A2], under setting [2], the “scaled lipid accumulation score” value was ≤ 0 and ≤ -0.021. As to `N=C(N)N/N=C/c1c(Cl)cccc1Cl` [Guanabenz Acetate], the “scaled lipid accumulation score” value is not above 0 under setting [1] and 0.578 under setting [6]. Take `N=C(N)N/N=C/c1c(Cl)cccc1Cl` [Guanabenz acetate]: the “scaled lipid accumulation score” value was 0.45. Besides, the “scaled lipid accumulation score” value (library stock concentration: 6.9 mM) is 0.304. For the same molecule, where the note is “library stock concentration: 8.7 mM”, the “scaled lipid accumulation score” value was 0.227. Under setting [6], the “scaled lipid accumulation score” value is 0.426 and 0.365.

As for `N=C(N)NC(=O)Cc1c(Cl)cccc1Cl` [Guanfacine hydrochloride], the “scaled lipid accumulation score” value is not above 0. For the same molecule, under setting [6], the “scaled lipid accumulation score” value is 0.148 and 0.048. As for `N=C(N)NC(=O)Cc1c(Cl)cccc1Cl` [Guanfacine HCl], for the setting “library stock concentration: 7.1 mM”, the “scaled lipid accumulation score” value was not above -0.006.

For `CC(=O)O.N=C(N)N/N=C/c1c(Cl)cccc1Cl` [Guanabenz acetate], under setting [6], the “scaled lipid accumulation score” value was 0.999 (active). For `CCCCCC#CCC#CCC#CCC#CCCCC(=O)O` [5,8,11,14-Eicosatetraynoic acid], the “scaled lipid accumulation score” value under setting [2] is not above -0.021. As to `CCCCCCCCCCCCCCCC(=O)N[C@H]1CCOC1=O` [N-hexadecanoyl-L-Homoserine lactone], the “scaled lipid accumulation score” value under setting [2] is not above 0.

For the molecule `CN(C)CCC=C1c2ccccc2C=Cc2ccccc21.Cl` [Cyclobenzaprine HCl], the “scaled lipid accumulation score” value under setting [1] is 0.507 (active). On to `C(/c1c2cccc1)(=C/CCN(C)C)\c3c(cccc3)C=C2.Cl` [Cyclobenzaprine hydrochloride], for which the “scaled lipid accumulation score” value is 0.86 (active). For `CN(C)CCC=C1c2ccccc2C=Cc2ccccc21` [Cyclobenzaprine HCl], under setting [6], the “scaled lipid accumulation score” value was 0.745. Regarding `CN(C)CCC=C1c2ccccc2C=Cc2ccccc21` [Cyclobenzaprine hydrochloride], the “scaled lipid accumulation score” value is 0.579 (library stock concentration: 6.4 mM) and 0.568 under setting [6].

Regarding `C(=C/CCN(C)C)(/c1c2cccc1)\c3c(cccc3)C=C2.Cl` [Cyclobenzaprine hydrochloride], the “scaled lipid accumulation score” value under setting [6] was 0.991 (active). As for `CC(C(=O)O)c1ccc(CC2CCCC2=O)cc1` (centres undefined) [loxoprofen], the “scaled lipid accumulation score” value under setting [6] was 0.127. Still for that read-out and setting: under `CC(C(=O)O)c1ccc(CC2CCCC2=O)cc1` (centres undefined) stands not above 0. Consider `C=C1CC[C@H](O)C/C1=C/C=C1\CCC[C@]2(C)[C@@H]([C@H](C)CCCC(C)(C)O)CC[C@@H]12` [Calcifediol], for which the “scaled lipid accumulation score” value by setting is: under setting [1], not above 0; (library stock concentration: 5 mM) 0.042; under setting [6], not above 0.

Take `Nc1nc2c(ncn2[C@@H]2O[C@H](CO)[C@@H](O)[C@@H]2O)c(=O)[nH]1` [Ara-G hydrate]: the “scaled lipid accumulation score” value under setting [6] is not above 0. On to `Oc1ccc(OC2CCCCO2)cc1` (centres undefined) [Deoxyarbutin], for which the “scaled lipid accumulation score” value is not above 0 under setting [1] and not above -0.001 under setting [6]. Take `CC(=O)N(CC(O)CO)c1c(I)c(C(=O)NCCO)c(I)c(C(=O)NCC(O)CO)c1I` (centres undefined): the “scaled lipid accumulation score” value under setting [6] is not above 0. Turning to `O=C(OC[C@@H]1O[C@H]1c1ccccc1)Oc1ccc([N+](=O)[O-])cc1`, under setting [2], the “scaled lipid accumulation score” value was not above 0. The same measure, in the same setting: under `CCCCC[C@H](O)/C=C/[C@@H]1[C@@H](CC(=O)CCCCC(=O)O)[C@@H](O)C[C@H]1O` [6-Keto-prostaglandin F1a] stands not above -0.021.

For the molecule `CCCCC[C@H](O)/C=C/[C@@H]1[C@@H](CC(=O)CCCCC(=O)O)[C@@H](O)C[C@H]1O` [6-keto Prostaglandin F1.alpha.], the “scaled lipid accumulation score” value under setting [2] is not above 0. For `COc1c/c(=C2\C=c3ccccc3=N2)[nH]/c1=C\c1[nH]c(C)cc1C` [Obatoclax Mesylate (GX15-070)], the “scaled lipid accumulation score” value was 0.602 under setting [1] and 0.617 under setting [6]. Consider `CNCCc1ccccn1` [Betahistine hydrochloride], for which, under “library stock concentration: 9.6 mM”, the “scaled lipid accumulation score” value is not above 0. As for `CC(NCCC(c1ccccc1)c1ccccc1)c1ccccc1` (centres undefined) [Fendiline hydrochloride], the “scaled lipid accumulation score” value is 0.144. In addition, the “scaled lipid accumulation score” value under setting [6] was 0.431. For `CNCCc1c[nH]c(CCC(c2ccccc2)c2ccccc2)n1.O=C(O)C(=O)O.O=C(O)C(=O)O` [N-Methylhistaprodifen dioxalate salt], under setting [6], the “scaled lipid accumulation score” value is 1.02 (active).

Regarding `CNCCc1ccccn1` [Betahistine mesylate], the “scaled lipid accumulation score” value was 0.122. For the molecule `CNCCc1ccccn1` [Betahistine 2HCl], the “scaled lipid accumulation score” value under setting [1] is not above 0 and the “scaled lipid accumulation score” value under setting [6] is not above -0.001. `CCCc1nc(C)c2c(=O)nc(-c3cc(S(=O)(=O)N4CCN(CC)CC4)ccc3OCC)[nH]n12`: the “scaled lipid accumulation score” value under setting [6] is not above 0. As for `CCCc1nc(C)c2c(=O)nc(-c3cc(S(=O)(=O)N4CCN(CC)CC4)ccc3OCC)[nH]n12` [Vardenafil HCl Trihydrate], the “scaled lipid accumulation score” value under setting [1] is not above 0 and the “scaled lipid accumulation score” value under setting [6] is 0.473. With `COc1cc2ncnc(-n3nc(-c4ccccn4)nc3N)c2cc1OC`, the “scaled lipid accumulation score” value by setting is: under setting [3], not above 0; under setting [4], 0.052; under setting [5], 0.101; under setting [6], 0.046.

As for `N[C@H]1C(O)O[C@H](CO)[C@@H](O)[C@@H]1O` (some centres undefined) [Glucosamine hydrochloride], the “scaled lipid accumulation score” value by setting is: (library stock concentration: 9.3 mM) not above -0.001; under setting [6], 0.034.

Consider `CCCCCC=CCC=CCC=CCC=CCCCCCC(=O)O` [Adrenic acid (22:4, n-6)], for which the “scaled lipid accumulation score” value under setting [2] is not above -0.01. With `CCN(CC)CCOc1ccc(C(=C(Cl)c2ccccc2)c2ccccc2)cc1.O=C(O)CC(O)(CC(=O)O)C(=O)O` [Clomifene citrate], under setting [6], the “scaled lipid accumulation score” value was 1.12 (active). Turning to `CCN(CC)CCOc1ccc(/C(=C(/Cl)c2ccccc2)c2ccccc2)cc1.O=C(O)CC(O)(CC(=O)O)C(=O)O` [Clomiphene citrate (Z,E)], the “scaled lipid accumulation score” value is 0.946 (active).

Turning to `CCN(CC)CCOc1ccc(C(=C(Cl)c2ccccc2)c2ccccc2)cc1` [Clomifene citrate], the “scaled lipid accumulation score” value under setting [1] was 0.72. Take `CCN(CC)CCOCCOC(=O)C(CC)(CC)c1ccccc1.O=C(O)CC(O)(CC(=O)O)C(=O)O`: the “scaled lipid accumulation score” value under setting [6] is 0.866 (active). As to `CCN(CC)CCOC(=O)c1ccc(N)cc1` [Procaine hydrochloride], the “scaled lipid accumulation score” value was 0.256. The “scaled lipid accumulation score” value (library stock concentration: 7.3 mM) is not above 0. Also, under setting [6], the “scaled lipid accumulation score” value was not above 0. Take `CCCC(C(=O)OCCN(CC)CC)(c1ccccc1)c1ccccc1` [SKF-525A hydrochloride]: the “scaled lipid accumulation score” value under setting [6] is 0.355. Same read-out and setting: the result for `CCN(CC)CCOc1ccc(C(=C(Cl)c2ccccc2)c2ccccc2)cc1.O=C(O)CC(O)(CC(=O)O)C(=O)O` [Clomid] reads 0.963 (active). For the molecule `CCN(CC)CCOC(=O)c1ccc(N)cc1` [Procaine HCl], the “scaled lipid accumulation score” value reads like this: under setting [1], not above 0; under setting [6], not above -0.001. As for `CCN(CC)CCOc1ccc(C(=C(Cl)c2ccccc2)c2ccccc2)cc1` [Clomiphene citrate], the “scaled lipid accumulation score” value was 0.705 (library stock concentration: 4.9 mM) and not above 0 under setting [6].

For the molecule `COc1ccc(C(Cl)=C(c2ccc(OC)cc2)c2ccc(OC)cc2)cc1` [Chlorotrianisene], the “scaled lipid accumulation score” value is not above 0. Where the note is “library stock concentration: 5.3 mM”, the “scaled lipid accumulation score” value was 0.022. Moreover, under setting [6], the “scaled lipid accumulation score” value was not above 0. Consider `CCN(CC)CCOCCOC(=O)C1(c2ccccc2)CCCC1` [Pentoxyverine Citrate], for which the “scaled lipid accumulation score” value under setting [1] is not above 0 and the “scaled lipid accumulation score” value under setting [6] is 0.424. As to `CCN(CC)CCOCCOC(=O)C1(c2ccccc2)CCCC1` [Carbetapentane citrate], the “scaled lipid accumulation score” value is 0.595. Further, the “scaled lipid accumulation score” value under setting [6] was 0.72 and 0.014 and 0.411.

In the case of `CCCC(C(=O)OCCN(CC)CC)(c1ccccc1)c1ccccc1` [Proadifen hydrochloride], the “scaled lipid accumulation score” value was 0.228. Also, the “scaled lipid accumulation score” value (library stock concentration: 5.1 mM) was 0.536. Moreover, under setting [6], the “scaled lipid accumulation score” value was 0.511.
